This is an account of results in ChEMBL document CHEMBL1157539, “Thousands of chemical starting points for antimalarial lead identification” (Nature, 2010).

Fewer than 10 of roughly 13,000 compounds showed an effect of 50% or more. Only a sample is shown.

Broadly, the inhibition is the share of the control response that was lost under treatment. Read a high inhibition as a response far below the control.

The test has as its system Plasmodium falciparum. The test can be described thus: GSK_TCMDC: Inhibition of Plasmodium falciparum 3D7 LDH activity, using an LDH reporter assay. Test compounds present at 2uM. In kind it is functional, organism-based. On the technique in general: Reporter assays use an easily measured gene product as a stand-in for the process of interest.
Consider `Fc1ccc(C=NN=c2cc[nH]c3ccccc23)cc1`, for which the inhibition came to 4%.

Take `COc1ccc(OCCCCON2C(=N)N=C(N)NC2(C)C)cc1`: the inhibition was 4%.

`COc1cccc(CCN(Cc2ccccc2-c2ccc(CNC3CC(C)(C)NC(C)(C)C3)cc2)C(=O)NC2CCCCC2)c1`: the inhibition was 0%.

Turning to `N#Cc1ccc(N2C[C@@H](OCc3ccccc3)C[C@H]2C(=O)NCCC(c2ccccc2)c2ccccc2)c2ccccc12`, the inhibition is 0%.

`CCCCCCOc1ccc(C(=O)N(Cc2ccccc2)c2c(-c3ccccc3)nc3cc(C)ccn23)cc1` yielded an inhibition of 3%.

Turning to `CCc1cccc2sc(N3CCN(C(=O)c4ccc([N+](=O)[O-])o4)CC3)nc12`, the inhibition turned out to be 0%.

`CCOc1c(CCNCCCCNCCc2ccc3ccccc3c2OCC)ccc2ccccc12` showed an inhibition of 0%.

Molecule `CN1CCC(Oc2ccc(CN3CC[C@H](NC(=O)c4ccc(Cl)c(F)c4)C3)c3ccccc23)C1` (stereo partly drawn) had an inhibition of 3%.

`CCN(CC)CCN(Cc1ccc(-c2ccc(C(F)(F)F)cc2)cc1)C(=O)Cn1c(CCc2ccccc2F)nc(=O)c2ccccc21` yielded an inhibition of 0%.

`Cc1cccc2nc(-c3cccc(-c4ccc(NC(=O)c5ccoc5)cc4)c3)[nH]c12`: the inhibition stood at 0%.

With `O=c1cc(NCCCNCc2cccc(OC(F)(F)F)c2)[nH]c2ccccc12`, the inhibition is 0%.

In turn, `O=C(Nc1ccc2c(c1)CCC2)N[C@H]1CCN(Cc2ccc(OCCCN3CCCCC3)cc2)C1` registered an inhibition of 0%.

The molecule `CCN1CCC(N(Cc2ccc(-c3ccc(C(F)(F)F)s3)cc2)C(=O)Cn2c(CCc3cccc(F)c3F)nc(=O)c3ccccc32)CC1` had an inhibition of 7%.

Take `Fc1ccc2[nH]c(-c3cccc(-c4ccc(CNCc5cnn(-c6ccccc6)n5)cc4)c3)nc2c1`: the inhibition worked out at 0%.

As for `CNCCNCc1ccc(-c2ccc(-c3nc4cc(F)ccc4[nH]3)cc2)cc1`, the inhibition came out at 4%.

`O=C1C(=Cc2c(O)ccc3ccccc23)SC(=NCc2ccccc2)N1Cc1ccccc1` gave an inhibition of 0%.

As for `COC(=O)c1cccc(CNCc2cccc(-c3ccc(-c4nc5cccc(C)c5[nH]4)s3)c2)c1`, the inhibition turned out to be 1%.

`CCN1CCC(N(Cc2ccc(-c3ccc(C(F)(F)F)cc3)cc2)C(=O)Cn2c(CCc3cccc(F)c3F)nc(=O)c3ccccc32)CC1` yielded an inhibition of 3%.

In the case of `Cc1cccc2nc(-c3cccc(-c4ccc(NC(=O)c5cnccc5C(F)(F)F)cc4)c3)[nH]c12`, the inhibition stood at 0%.

For the molecule `CCOC(=O)NC1=NC(C)(C)N(OCCCOc2ccc(C)cc2C)C(NC(=O)OCC)=N1`, the inhibition amounted to 7%.

In turn, `CS(=O)(=O)c1cc2c(Nc3ccc(N4CCOCC4)cc3)c(C(N)=O)cnc2cc1Br` returned an inhibition of 0%.

Take `COc1ccc2nccc(N3CCC(CCNCc4cc5c(cn4)OCCO5)CC3)c2c1`: the inhibition is 6%.

The molecule `O=C(Nc1cccc(F)c1)N1CCC(CN2CCOC(c3ccccc3)(c3ccccc3)C2)CC1` came in with an inhibition of 7%.
